The source of these data is PubChem BioAssay (NCATS).

For test [1], the system named is HaCat. Description: Cytotoxic Profiling of Annotated Libraries Using Quantitative High-Throughput Screening (AID 1296008). Note: nearly all actives have a fitted effect of over 60% in size. Particulars: Five cell lines viability, CellTiter-Glo ATP luminescence, 48-72 h; max response: hits give low values. The gist of the method:
(§1)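 Cells exposed to compounds for 48 or 72 hr at 37 degrees Celsius. Viability read as ATP-coupled luminescence with CellTiter-Glo after 10 min at room temperature.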
For orientation: In ATP-based viability assays light output follows the ATP content of the culture.

The subject of test [2] is NIH3T3. The test is described as above. Particulars: Five cell lines viability, CellTiter-Glo ATP luminescence, 48-72 h; max response: hits give low values. A digest of the protocol: as §1
In test [3] the test system is HACAT. In words: qHTS assay to identify novel small-molecules to repurpose for Merkel cell carcinoma treatment (AID 1296009). Note: nearly all actives have a fitted effect of over 60% in size. Note: potency is the fitted concentration of half-maximal effect. To be noted: MCC and control cell lines, CellTiter-Glo viability, 72 h; at 44.8 µM (top of the series) unless noted. The gist of the method:
(§2)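 CellTiter-Glo luminescence after 72 hr compound exposure at 37 degree celsius gave cell viability. Libraries NPC and MIPE were run as 8- and 11-point dose responses; RLUs normalized to DMSO (negative) and no-cell (cytotoxicity) controls.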
On the technique in general: In qHTS, concentration-response curves come from the screen itself.

The subject of test [4] is MCC-13. The description is as above. To be noted: MCC and control cell lines, CellTiter-Glo viability, 72 h; series mostly up to 46 µM. A digest of the protocol: as §2
Test [5] concerns MCC-26. The description is as above. To be noted: MCC and control cell lines, CellTiter-Glo viability, 72 h; series mostly up to 46 µM. A digest of the protocol: as §2
For test [6], the system named is MKL-1. Described as above. Particulars: MCC and control cell lines, CellTiter-Glo viability, 72 h; series mostly up to 46 µM. The gist of the method:
as §2

Test [7] has as its system MKL-2. The description is as above. To be noted: MCC and control cell lines, CellTiter-Glo viability, 72 h; series mostly up to 46 µM. The gist of the method: as §2
Test [8] has as its system UISO. The description is as above. To be noted: MCC and control cell lines, CellTiter-Glo viability, 72 h; series mostly up to 46 µM. A digest of the protocol:
as §2

Test [9] has as its system WaGa. The description is as above. Particulars: MCC and control cell lines, CellTiter-Glo viability, 72 h; series mostly up to 46 µM. A digest of the protocol: as §2
Test [10] relates to C33A. In words: Primary qHTS to identify gynecologic anti-cancer compounds using libraries of approved drugs and bioactive compounds (AID 1345084). Note: nearly all actives have a fitted effect of over 55% in size. To be noted: Gynecologic cancer cell panel viability, ATPlite luminescence, 48 h; series mostly up to 57.5 µM. A digest of the protocol: (§3)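 ATP-based viability (ATPlite), 1,000 cells/well, 16 h pre-incubation, 48 h compound at 37 C, 5% CO2, 15 min RT before read.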

Test [11] has as its system CAOV3. The description is as above. To be noted: Gynecologic cancer cell panel viability, ATPlite luminescence, 48 h; series mostly up to 57.5 µM. A digest of the protocol:
as §3

Test [12] has as its system CASKI. The description is as above. To be noted: Gynecologic cancer cell panel viability, ATPlite luminescence, 48 h; series mostly up to 57.5 µM. The gist of the method:
as §3

Test [13] has as its system Es-2. The test is described as above. Particulars: Gynecologic cancer cell panel viability, ATPlite luminescence, 48 h; series mostly up to 57.5 µM. A digest of the protocol:
as §3

For test [14], the system named is HeLa. The description is as above. Particulars: Gynecologic cancer cell panel viability, ATPlite luminescence, 48 h; series mostly up to 57.5 µM. The gist of the method:
as §3

The test system of test [15] is Hek293T. The test is described as above. Particulars: Gynecologic cancer cell panel viability, ATPlite luminescence, 48 h, control line for the selectivity index; series mostly up to 57.5 µM. The gist of the method:
as §3

Test [16] relates to JEG-3. Described as above. To be noted: Gynecologic cancer cell panel viability, ATPlite luminescence, 48 h; series mostly up to 57.5 µM. A digest of the protocol: as §3
The subject of test [17] is OV90. The test is described as above. To be noted: Gynecologic cancer cell panel viability, ATPlite luminescence, 48 h; series mostly up to 57.5 µM. The gist of the method:
as §3

The subject of test [18] is NIH3T3. Description: qHTS assay to identify novel small-molecules to repurpose for Merkel cell carcinoma treatment (AID 1296009). Note: nearly all actives have a fitted effect of over 60% in size. Note: potency is the fitted concentration of half-maximal effect. To be noted: MCC and control cell lines, CellTiter-Glo viability, 72 h; at 44.8 µM (top of the series) unless noted. A digest of the protocol: as §2
Test [19] has as its system HEK293T. The test is described as above. To be noted: MCC and control cell lines, CellTiter-Glo viability, 72 h; at 44.8 µM (top of the series) unless noted. The gist of the method:
as §2

SMILES strings stand for the structures. Records with an inconclusive call do not appear. A number with no mark means an inactive call. Activity calls are given as the source filed them. Calls come from the whole dose curve; as a rule, active = well fitted curve in the direction sought with a large enough effect; inconclusive = small, poorly fitted or top-dose-only effect, or another doubt; inactive = no such curve, though single readings can be large; an effect the other way counts as inactive or inconclusive.
% is set by controls: 0 for no effect and ±100 for the full control effect.

`CCC(C(=O)OCCN1CCOC(c2ccccc2)C1C)c1ccccc1` (configuration not stated): the outcome in [1] and in test [3] was inactive. Moreover, in test [2], the max response is -22.2%. For the same compound, the Potency entry in test [4], in test [5], in [6], in test [7], in test [8] and in test [9] was “inactive” each time. In addition, the Potency entry in [10], in test [11], in [12], in test [13], in test [14] and in test [15] was “inactive” in each case. The Potency entry in [16] and in test [17] was “inactive” throughout.
On to `Cc1cnc(NS(=O)(=O)c2ccc(N)cc2)nc1`, for which the call in [1] and in test [3] was inactive. Moreover, the max response in test [2] was 2.98%. Moreover, the Potency result in test [4], in test [5], in test [6], in [7], in [8] and in test [9] was “inactive” in each case. The Potency result in test [10], in [11], in test [12], in test [13], in test [14] and in test [15] was “inactive” in each case. The Potency entry in test [16] and in [17] was “inactive” throughout.
For `C/C(=N/NC(=O)c1ccncc1)C(=O)O`, the call in test [1] and in test [3] was inactive. In addition, in test [2], the max response is 0.247%. Moreover, the Potency entry in test [4], in test [5], in test [6], in test [7], in [8] and in test [9] was “inactive” each time. Besides, the Potency result in test [10], in test [11], in [12], in test [13], in test [14] and in test [15] was “inactive” each time. Further, the Potency entry in test [16] and in [17] was “inactive” throughout.
In the case of `Cc1cc(CCCOc2c(C)cc(-c3noc(C(F)(F)F)n3)cc2C)on1`, the outcome in test [1], in test [2], in [3] and in [18] was inactive. In addition, the Potency entry in [4], in test [5], in test [6], in [7], in [8] and in test [10] was “inactive” in each case. The Potency result in test [11], in test [12], in [13], in test [14], in [15] and in test [16] was “inactive” throughout. The Potency entry in test [17] is “inactive”.
As to `COC(=O)c1cc(S(N)(=O)=O)ccc1OC`, the result in [1], in test [2], in [3] and in [18] was inactive. In addition, the Potency entry in test [4], in [5], in [6], in test [7], in [8] and in test [9] was “inactive” each time. For the same compound, the Potency entry in test [10], in [11], in test [12], in test [13], in test [14] and in test [15] was “inactive” in each case. Also, the Potency entry in [16] and in test [17] was “inactive” in each case.
`CC(C)C(=O)Nc1cccc(C(F)(F)F)c1`: the call in test [1] and in [3] was inactive. The max response in [2] was 2.63%. Further, the Potency result in test [4], in test [5], in test [6], in test [7], in test [8] and in [9] was “inactive” throughout. Moreover, the Potency entry in test [10], in [11], in test [12], in [13], in test [14] and in test [15] was “inactive” each time. For the same compound, the Potency entry in [16] and in test [17] was “inactive” throughout.
For the compound `CC(C)OP(=O)(CP(=O)(OC(C)C)OC(C)C)OC(C)C`, the compound was called inactive in test [1] and in [3]. Besides, in test [2], the max response is -2.18%. Besides, the Potency entry in test [4], in test [5], in test [6], in test [7], in test [8] and in test [9] was “inactive” each time. Moreover, the Potency result in [10], in test [11], in [12], in [13], in [14] and in test [15] was “inactive” each time. Besides, the Potency entry in [16] and in [17] was “inactive” throughout.
As for `CC(Oc1c(Cl)cccc1Cl)C1=NCCN1` (configuration not stated), the outcome in test [1] and in test [3] was inactive. Also, the max response in [2] is 3.55%. The Potency entry in test [4], in test [5], in test [6], in [7], in [8] and in test [9] was “inactive” in each case. The Potency entry in test [10], in test [11], in test [12], in [13], in [14] and in test [15] was “inactive” in each case. In addition, the Potency result in test [16] and in test [17] was “inactive” in each case.
Turning to `CCn1ccc(NS(=O)(=O)c2ccc(N)cc2)nc1=O`, the compound was classed as inactive in test [1], in [2], in test [3] and in test [18]. The Potency entry in test [4], in test [5], in test [6], in [7], in [8] and in [9] was “inactive” in each case. In addition, the Potency result in test [10], in [11], in test [12], in [13], in [14] and in [15] was “inactive” each time. Besides, the Potency result in test [16] and in [17] was “inactive” in each case.
Regarding `CCOc1ncc(F)c(=O)[nH]1`, the outcome in [1] and in test [3] was inactive. The max response in test [2] was -1.34%. Also, the Potency result in test [4], in test [5], in test [6], in test [7], in test [8] and in [9] was “inactive” throughout. The Potency entry in test [10], in [11], in [12], in test [13], in test [14] and in [15] was “inactive” throughout. Moreover, the Potency result in [16] and in test [17] was “inactive” each time.
As for `C[C@@H]1CCC[C@H](C)N1CCCC(O)(c1ccccc1)c1ccccn1` (some centres not stated), the outcome in [1] and in test [3] was inactive. Moreover, the max response in test [2] is -1.21%. Besides, the Potency entry in test [4], in [5], in [6], in test [7], in test [8] and in test [9] was “inactive” throughout. The Potency entry in test [10], in [11], in test [12], in test [13], in test [14] and in [15] was “inactive” throughout. In addition, the Potency entry in test [16] and in test [17] was “inactive” in each case.
Turning to `CCCCCCOC(=O)NC(=N)c1ccc(NCc2nc3cc(C(=O)N(CCC(=O)OCC)c4ccccn4)ccc3n2C)cc1`, the outcome in test [1] and in test [3] was inactive. Moreover, the max response in test [2] is 1.24%. Besides, the Potency entry in test [4], in test [5], in test [8], in test [10], in test [11] and in [12] was “inactive” throughout. Moreover, the Potency entry in [14] and in test [16] was “inactive” in each case. In addition, the Potency in [6] is 8.41 µM (active); in test [7] it was 15 µM (active).
In the case of `CCOc1ccccc1OCC1CNCCO1` (configuration not stated), in test [1], the max response was 0.667%. Also, the call in test [2], in test [19] and in [18] was inactive. In addition, the Potency entry in test [4], in test [5], in [6], in [7], in test [8] and in test [9] was “inactive” throughout. Moreover, the Potency entry in [10], in [11], in test [12], in test [13], in test [14] and in test [15] was “inactive” throughout. The Potency result in test [16] and in test [17] was “inactive” throughout.
On to `CCOC(=O)C(=O)CCc1ccccc1`, for which the compound was called inactive in test [1] and in test [3]. Further, the max response in [2] is -3.41%. In addition, the Potency entry in test [5], in test [6], in [7], in test [8], in test [9] and in test [10] was “inactive” each time. The Potency entry in [11], in test [12], in test [13], in [14], in test [15] and in test [16] was “inactive” in each case. In [17], the Potency entry is “inactive”.
As to `COc1ccc2cc(C=O)ccc2c1`, the compound was classed as inactive in test [1] and in test [3]. For the same compound, the max response in test [2] was 2.35%. Also, the Potency entry in test [4], in [5], in test [6], in test [7], in [8] and in test [9] was “inactive” each time. In addition, the Potency entry in [10], in [12], in test [13], in [14], in test [15] and in test [16] was “inactive” in each case. In [17], the Potency result was “inactive”.
